Assay results published in PubChem BioAssay (Tox21).
Records with an inconclusive call do not appear. Activity calls are given as the source filed them. Unless noted, the call rests on the fitted dose curve; in most records, active means well fitted curve in the direction sought with a large enough effect in the repeat runs; inconclusive means weak or mixed curves; inactive means no such curve, though single readings can be large; an effect the other way counts as inactive or inconclusive.

What was measured:
[1] = qHTS assay for small molecule agonists of the p53 signaling pathway (AID 651631; calls by dose curve; further: nearly all actives have a fitted effect of over 15% in size)
How it was run: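 HCT-116 cells carrying a beta-lactamase reporter under p53 response elements were dosed with compound for 16 h at 37 °C. LiveBLAzer B/G FRET substrate was then added for 2 h at room temperature, and fluorescence intensity was read to detect pathway agonism.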

[2] = qHTS assay for small molecule agonists of the p53 signaling pathway - cell viability (AID 651633; calls by dose curve;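 further: p53RE-bla HCT reporter cells with a stable beta-lactamase p53 reporter; series mostly up to about 83 µM; nearly all actives have a fitted effect of over 30% in size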)
How it was run: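 p53RE-bla cells, seeded at 4,000 per well and rested 5 h at 37 C/5% CO2, received compounds in DMSO for 16 h at 37 C. CellTiter-Glo was then added, and luminescence was read after 30 min at room temperature to gauge cytotoxicity.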

[3] = qHTS assay for small molecules that induce genotoxicity in human embryonic kidney cells expressing luciferase-tagged ATAD5 - cell viability (AID 651634; calls by dose curve; further: nearly all actives have a fitted effect of over 25% in size)
How it was run: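 Fluorescence from CellTiter-Fluor, reporting protease activity within live cells, served as the viability read-out. HEK293T cells carrying luciferase-tagged ATAD5 had been treated with compound for 15.5 hr at 37C.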

[4] = qHTS assay for small molecule disruptors of the mitochondrial membrane potential - cell viability (AID 720634; calls by dose curve;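 further: human HepG2 liver cancer cells; series mostly up to about 83 µM; nearly all actives have a fitted effect of over 20% in size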)
How it was run: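 Cells: HepG2, 2,000/well, attached overnight. Compound 1 hr, 37 C/5% CO2. +m-MPI dye, +CellTiter-Glo 30 min RT. Readout: luminescence (ATP).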

[5] = qHTS assay to test for compound auto fluorescence at 590 nm (red) in HepG2 cells (AID 720674)
How it was run: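 Intrinsic compound fluorescence in the red window (Ex/Em 540/590 nm) is measured in attached HepG2 cells exposed for 1 hr, DMSO vehicle as baseline, benchmarked to Rose Bengal sodium.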

[6] = qHTS assay to test for compound auto fluorescence at 535 nm (green) in HepG2 cells (AID 720675)
[7] = qHTS assay to test for compound auto fluorescence at 460 nm (blue) in HEK293 cells (AID 720678)
How it was run: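 HEK293 cells (2,000/well, medium with 10% dialyzed FBS) attached 4-5 hr, then exposed to compound overnight at 37C, 5% CO2. Blue fluorescence read at 405/460 nm, with triamterene as reference fluorophore.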

[8] = qHTS assay to test for compound auto fluorescence at 590 nm (red) in HEK293 cells (AID 720679)
How it was run: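 HEK293 cells (2,000/well, 10% dialyzed FBS) attached 4-5 hr, then dosed with compound or DMSO and incubated overnight at 37C, 5% CO2. Red fluorescence read at 540/590 nm, Rose Bengal sodium as reference fluorophore.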

[9] = qHTS assay for small molecule disruptors of the mitochondrial membrane potential (AID 720635)
How it was run: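 HepG2 cells (2,000/well) attached overnight at 37C, then took compound for 1 hr at 37C, 5% CO2. Mito-MPS dye was added for 30 min; fluorescence was read at 490/535 nm (monomers) and 540/590 nm (aggregates).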

[10] = qHTS assay for small molecules that induce genotoxicity in human embryonic kidney cells expressing luciferase-tagged ATAD5 (AID 651632); further: nearly all actives have a fitted effect of over 15% in size
How it was run: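 ATAD5-luc HEK293T, 2,000 cells/well; cpd or DMSO pin-transferred; 16 hr, 37C/5% CO2; Amplite 30 min RT; luminescence.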

Measured: Potency

Brc1c(NC2=NCCN2)ccc2nccnc12
inactive: [1] | [2] | [3] | [4] | [5] | [6] | [7] | [8]

O=C(CCCN1CCN(c2ccccn2)CC1)c1ccc(F)cc1
inactive: [1] | [2] | [3] | [4] | [9] | [5] | [6] | [7] | [8]

CCN(CC)CCNC(=O)c1cc(S(C)(=O)=O)ccc1OC
inactive: [10] | [2] | [3] | [4] | [9] | [5] | [6] | [7] | [8]

CCOC(=O)c1cccc(N)c1
inactive: [1] | [2] | [3] | [4] | [9] | [5] | [6] | [7] | [8]

C1CN(CCOCCN2CCOCC2)CCO1
inactive: [1] | [2] | [3] | [4] | [5] | [6] | [7] | [8]

CCc1nccnc1CC
inactive: [1] | [2] | [3] | [4] | [5] | [6] | [7] | [8]

O=C(O)Cc1ccc(CCNS(=O)(=O)c2ccc(Cl)cc2)cc1
inactive: [1] | [3] | [4] | [5] | [6] | [8]

CC(=O)Nc1c(I)cc(I)c(C(=O)O)c1I
inactive: [10] | [2] | [3] | [4] | [9] | [5] | [6] | [7] | [8]

CCC(C)C1CCCCC1=O (configuration not stated)
inactive: [10] | [2] | [3] | [4] | [9] | [5] | [6] | [7] | [8]

CC(=O)CC(C)C
inactive: [10] | [2] | [3] | [4] | [9] | [5] | [6] | [7] | [8]

COC(C)(C)CCCC(C)CC=O (configuration not stated)
inactive: [1] | [2] | [3] | [4] | [5] | [6] | [7] | [8]

C=CCOCC(CC)(CO)COCC=C
inactive: [1] | [2] | [3] | [4] | [9] | [5] | [6] | [7] | [8]

CN1CCC(=C2c3ccccc3CC(=O)c3sccc32)CC1
inactive: [1] | [3] | [4] | [5] | [6] | [7] | [8]

O=c1[nH]c(=O)n([C@H]2C[C@H](O)[C@@H](CO)O2)cc1I
inactive: [1] | [2] | [3] | [4] | [9] | [5] | [6] | [7] | [8]

Cc1c(O)cccc1O
inactive: [10] | [2] | [3] | [4] | [9] | [5] | [6] | [7] | [8]

C=COCC1CCC(CO)CC1 (configuration not stated)
inactive: [1] | [3] | [4] | [9] | [5] | [6] | [7] | [8]

CCCc1cc(C(N)=S)ccn1
inactive: [10] | [2] | [3] | [4] | [9] | [5] | [6] | [7] | [8]

Nc1c[n+](N2CCOCC2)no1
inactive: [10] | [2] | [3] | [4] | [9] | [5] | [6] | [7] | [8]

CC1=CC(C)C(C=O)CC1 (configuration not stated)
inactive: [10] | [2] | [3] | [4] | [9] | [5] | [6] | [7] | [8]

CC(C)c1cc2c(cc1S(=O)(=O)O)[C@@]1(C)CCC[C@@](C)(C(=O)O)[C@@H]1CC2
inactive: [1] | [2] | [3] | [4] | [9] | [5] | [6] | [7] | [8]

O=C1CC2CC1C1CCCC21 (configuration not stated)
inactive: [1] | [2] | [3] | [4] | [9] | [5] | [6] | [7] | [8]

c1cnc(N2CCN(Cc3ccc4c(c3)OCO4)CC2)nc1
inactive: [10] | [2] | [3] | [4] | [9] | [5] | [6] | [7] | [8]

CCCCCOC(=O)CCCCC
inactive: [1] | [2] | [3] | [4] | [5] | [6] | [7] | [8]

O=C1CCCCCCCCCCCN1
inactive: [1] | [2] | [3] | [4] | [9] | [5] | [6] | [7] | [8]

C=CCS(=O)(=O)O
inactive: [10] | [2] | [3] | [4] | [9] | [5] | [6] | [7] | [8]

CCOC(=O)[C@H](CCc1ccccc1)N[C@@H](C)C(=O)N1[C@H](C(=O)O)C[C@@H]2CCC[C@@H]21
inactive: [1] | [10] | [3] | [4] | [5] | [6] | [7] | [8]

O=C(O)CCCl
inactive: [1] | [2] | [3] | [4] | [9] | [5] | [6] | [7] | [8]

C[C@@H]1CCN(C(=O)[C@H](CCCN=C(N)N)NS(=O)(=O)c2cccc3c2NC[C@H](C)C3)[C@@H](C(=O)O)C1
inactive: [1] | [2] | [3] | [4] | [5] | [6] | [7] | [8]

NC(=O)c1cn(Cc2c(F)cccc2F)nn1
inactive: [1] | [2] | [3] | [4] | [9] | [5] | [6] | [8]
